Reference: PubChem BioAssay (NCI)
About 83,000 compounds went through this panel and 20% of them were active in at least one assay; those are over-represented in the sample as a whole.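 Single-dose data. Exposure time 48 hours. Values below 10 considered active.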 Unmarked numbers belong to inactive results. Activity calls are given as the source filed them.

Tests used:
Test in all cases: NCI-60 one-dose screen, 48 h (100 = growth as untreated, 0 = no growth, -100 = all killed)
Conditions in all cases: 10 µM unless noted
HT29 colon = test system: HT29 colon
SNB-75 CNS = test system: SNB-75 CNS
SNB-19 CNS = test system: SNB-19 CNS
U251 CNS = test system: U251 CNS
SK-MEL-5 melanoma = test system: SK-MEL-5 melanoma
UACC-62 melanoma = test system: UACC-62 melanoma
LOX IMVI melanoma = test system: LOX IMVI melanoma
SK-MEL-28 melanoma = test system: SK-MEL-28 melanoma
SK-MEL-2 melanoma = test system: SK-MEL-2 melanoma

Row | SMILES | growth (HT29 colon) | growth (SNB-75 CNS) | growth (SNB-19 CNS) [%] | growth (U251 CNS) [%] | growth (SK-MEL-5 melanoma) | growth (UACC-62 melanoma) | growth (LOX IMVI melanoma) | growth (SK-MEL-28 melanoma) [%] | growth (SK-MEL-2 melanoma)
1 | O=C(Nc1ccc(Oc2ccc(NC(=O)Nc3ccc([N+](=O)[O-])cc3)cc2)cc1)Nc1ccc([N+](=O)[O-])cc1 | 8.5% (active) | 42.6% | 29.7 | 17.6 | -76.1% (active) | 15.6% | 12.4% | 24.8 | -27.5% (active)
2 | Cc1nn(-c2ccc(Cl)cc2)c2nc3c(nc12)C(=O)C(=O)c1ccccc1-3 | 4.77% (active) | -2.08% (active) | 62.4 | 77.5 | 43.8% | 73.3% | 62.6% | 67.2 | 99.1%
3 | N#Cc1ccc(NC(=O)Nc2ccc(Oc3ccc(NC(=O)Nc4ccc(C#N)cc4)cc3)cc2)cc1 | 37.4% | 70.1% | 30.7 | 27.7 | 31.2% | 11.2% | 35.4% | 51 | -19.6% (active)
4 | O=C(NN(C(=O)c1ccccc1)c1cccs1)c1ccccc1 | 98.5% | 90.7% | 100 | 111 | 101% | 88.1% | 93.7% | 115 | 107%
5 | O=C1NCN(CCO)CN1 | 99.8% | 100% | 100 | 109 | 106% | 92.8% | 103% | 110 | 108%
6 | CC(C)C/C(=N\NC(=O)c1ccncc1)c1cc(Cl)ccc1O | 31.1% | 44.7% | 31.3 | 25.1 | 0.654% (active) | 6.43% (active) | 3.98% (active) | 40.5 | 7.55% (active)
7 | COc1ccc(C(=O)/C=C/c2c(Cl)nc3c(c(C)nn3-c3ccccc3)c2-c2ccc(Br)cc2)cc1 | 100% | 88.2% | 101 | 110 | 101% | 91.8% | 96.4% | 106 | 93.8%
8 | COc1ccccc1[C@H]1c2[nH]c3ccccc3c2C[C@H]2C(=O)N(CCCCCCC(=O)NO)CC(=O)N12 | 23.4% | -6.11% (active) | 67.3 | 46.6 | 26.6% | 23.7% | 32.7% | 18.6 | 59.5%
9 | O=C(Nc1cccc([N+](=O)[O-])c1)c1cccc(C(=O)Nc2cccc([N+](=O)[O-])c2)c1 | 88.5% | -40.4% (active) | 60.3 | 31.8 | 94% | 75.1% | 67.6% | 77.2 | 63.7%
10 | COc1ccc(Cn2cc3c(c2-c2ccccc2)CCc2cncnc2-3)cc1 | 19.7% | 71.1% | 62.8 | 47 | 55.4% | 33.3% | 52.3% | 59.3 | 28.2%
11 | CCC(=O)Nc1ccccc1C#C/C=C\C#Cc1ccccc1C(F)(F)F | 47.9% | 32.3% | 66.4 | 34.9 | 60.2% | 38.2% | 56.1% | 83.8 | 12.4%
12 | CCCCCCOc1ccc(/C=N/NC(N)=S)cc1 | 38.7% | 58.9% | 80.1 | 58.4 | 53.6% | 44.6% | 55.6% | 76.1 | 69.6%
13 | O=C(Oc1ccc[nH]c1=O)c1cccc(Cl)c1 | 97.4% | 53.2% | 85.8 | 92.7 | 99.8% | 95.3% | 90.8% | 127 | 108%
14 | O=C1OCC/C1=C\OCCCO/C=C1\CCOC1=O | 105% | 97.1% | 104 | 99.6 | 105% | 91% | 98.8% | 125 | 104%
15 | CC(C)c1ccc(C(=O)Nc2sc3c(CN(C)C)c(O)ccc3c2C(N)=O)cc1 | 2.74% (active) | 48.5% | 84.4 | 34.3 | 88.3% | 104% | -88.3% (active) | 84.2 | 96.4%
